# Test results published in PubChem BioAssay AID1159580 (chemical genetic matrix, 2015).
# Values joined by “and” are separate entries in the source; they are usually repeats but may differ in a detail not shown here. Identical values can stand only once. Out of some 5,500 compounds screened, about 2,000 (36%) were called active. Not shown: some 18% with an inconclusive outcome. This is one part of the list. Unmarked numbers belong to inactive results. Cut-off read from the data, not from the text of the source: active = normalized growth mostly below about 0.91 (no sharp cut-off); inconclusive = no clear call, values can overlap the other calls; inactive = mostly above about 0.92.
# Assay: chemical genetic growth profiling, strain panel (AID 1159580);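 note: tested at 20 µM; growth read once vehicle control cultures reached saturation at 30 °C; 1 = growth at the plate median or of vehicle wells; lower values mean less growth of the strain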
# Details: S. cerevisiae deletion strains, growth OD
compound,measurement,setting,value
NC(CO)C(=O)NNCc1ccc(O)c(O)c1O (configuration not stated),normalized growth,"locus YAL013W, strain DEP1, stronger effect = lower value",0.941
same,normalized growth,"locus YAL021C, strain ccr4, stronger effect = lower value",0.96
same,normalized growth,"locus YAL026C, strain drs2, stronger effect = lower value",0.977
same,normalized growth,"locus YAL030W, strain snc1, stronger effect = lower value",0.986
same,normalized growth,"locus YAL040C, strain CLN3, stronger effect = lower value",0.967
same,normalized growth,"locus YBL061C, strain skt5, stronger effect = lower value",0.999
same,normalized growth,"locus YBR009C, strain hhf1, stronger effect = lower value",0.971
same,normalized growth,"locus YBR021W, strain FUR4, stronger effect = lower value",1.02
same,normalized growth,"locus YBR023C, strain chs3, stronger effect = lower value",0.984
same,normalized growth,"locus YBR171W, strain sec66, stronger effect = lower value",0.996
same,normalized growth,"locus YBR229C, strain ROT2, stronger effect = lower value",1.02
same,normalized growth,"locus YBR231C, strain swc5, stronger effect = lower value",1
same,normalized growth,"locus YBR279W, strain paf1, stronger effect = lower value",0.97
same,normalized growth,"locus YCL011C, strain gbp2, stronger effect = lower value",0.946
same,normalized growth,"locus YCL016C, strain dcc1, stronger effect = lower value",0.977
same,normalized growth,"locus YCL029C, strain bik1, stronger effect = lower value",0.997
same,normalized growth,"locus YCL069W, strain vba3, stronger effect = lower value",0.968
same,normalized growth,"locus YCR088W, strain abp1, stronger effect = lower value",1
same,normalized growth,"locus YDL005C, strain med2, stronger effect = lower value",1.01
same,normalized growth,"locus YDL035C, strain GPR1, stronger effect = lower value",1.02
same,normalized growth,"locus YDL040C, strain nat1, stronger effect = lower value",1.01
same,normalized growth,"locus YDL074C, strain BRE1, stronger effect = lower value",0.98
same,normalized growth,"locus YDL101C, strain DUN1, stronger effect = lower value",0.99
same,normalized growth,"locus YDL185W, strain tfp1, stronger effect = lower value",1
same,normalized growth,"locus YDL192W, strain arf1, stronger effect = lower value",0.998
same,normalized growth,"locus YDR001C, strain nth1, stronger effect = lower value",0.982
same,normalized growth,"locus YDR069C, strain doa4, stronger effect = lower value",0.966
same,normalized growth,"locus YDR101C, strain arx1, stronger effect = lower value",0.971
same,normalized growth,"locus YDR137W, strain rgp1, stronger effect = lower value",0.91
same,normalized growth,"locus YDR150W, strain NUM1, stronger effect = lower value",1.03
same,normalized growth,"locus YDR159W, strain sac3, stronger effect = lower value",1.02
same,normalized growth,"locus YDR162C, strain NBP2, stronger effect = lower value",1.02
same,normalized growth,"locus YDR195W, strain ref2",1.03
same,normalized growth,"locus YDR297W, strain sur2, stronger effect = lower value",0.994
same,normalized growth,"locus YDR318W, strain mcm21, stronger effect = lower value",1
same,normalized growth,"locus YDR334W, strain swr1, stronger effect = lower value",0.982
same,normalized growth,"locus YDR335W, strain msn5, stronger effect = lower value",0.995
same,normalized growth,"locus YDR363W, strain ESC2, stronger effect = lower value",0.968
same,normalized growth,"locus YDR388W, stronger effect = lower value",0.99
same,normalized growth,"locus YDR392W, strain spt3, stronger effect = lower value",1.03
same,normalized growth,"locus YDR502C, strain sam2, stronger effect = lower value",0.988
same,normalized growth,"locus YEL003W, strain gim4, stronger effect = lower value",0.981
same,normalized growth,"locus YEL037C, strain rad23, stronger effect = lower value",0.98
same,normalized growth,"locus YEL061C, strain CIN8 (second series), stronger effect = lower value",0.981
same,normalized growth,"locus YEL061C, strain CIN8, stronger effect = lower value",1.01
same,normalized growth,"locus YER002W, strain NOP16, stronger effect = lower value",1
same,normalized growth,"locus YER015W, strain faa2, stronger effect = lower value",0.947
same,normalized growth,"locus YER016W, strain bim1, stronger effect = lower value",0.994
same,normalized growth,"locus YER110C, stronger effect = lower value",0.984
same,normalized growth,"locus YER111C, strain swi4, stronger effect = lower value",0.966
same,normalized growth,"locus YER155C, strain BEM2 (second series), stronger effect = lower value",1.08
same,normalized growth,"locus YER155C, strain BEM2, stronger effect = lower value",1
same,normalized growth,"locus YER167W, strain BCK2, stronger effect = lower value",1.02
same,normalized growth,"locus YFR010W, strain ubp6, stronger effect = lower value",0.989
same,normalized growth,"locus YGL078C, strain dbp3, stronger effect = lower value",0.993
same,normalized growth,"locus YGL086W, strain mad1, stronger effect = lower value",0.993
same,normalized growth,"locus YGL167C, strain pmr1, stronger effect = lower value",0.996
same,normalized growth,"locus YGL173C, strain kem1, stronger effect = lower value",1.01
same,normalized growth,"locus YGL227W, strain vid30, stronger effect = lower value",1.01
same,normalized growth,"locus YGL240W, strain doc1, stronger effect = lower value",1.06
same,normalized growth,"locus YGL248W, strain PDE1, stronger effect = lower value",1.01
same,normalized growth,"locus YGL253W, strain hxk2, stronger effect = lower value",0.958
same,normalized growth,"locus YGR078C, strain PAC10, stronger effect = lower value",0.995
same,normalized growth,"locus YGR135W, strain pre9, stronger effect = lower value",0.994
same,normalized growth,"locus YGR229C, strain SMI1, stronger effect = lower value",0.775 (active)
same,normalized growth,"locus YGR252W, strain gcn5, stronger effect = lower value",0.986
same,normalized growth,"locus YHR013C, strain ard1, stronger effect = lower value",0.987
same,normalized growth,"locus YHR027C, strain rpn1, stronger effect = lower value",0.911 (active)
same,normalized growth,"locus YHR030C, strain SLT2, stronger effect = lower value",1.02 and 1.05
same,normalized growth,"locus YHR079C, strain IRE1 (second series), stronger effect = lower value",1
same,normalized growth,"locus YHR079C, strain IRE1, stronger effect = lower value",1.06
same,normalized growth,"locus YHR094C, strain hxt1, stronger effect = lower value",1.01
same,normalized growth,"locus YHR129C, strain ARP1, stronger effect = lower value",1.01
same,normalized growth,"locus YHR142W, strain chs7, stronger effect = lower value",0.964
same,normalized growth,"locus YHR200W, strain rpn10, stronger effect = lower value",0.986
same,normalized growth,"locus YIL066C, strain RNR3, stronger effect = lower value",1.03
same,normalized growth,"locus YIL073C, strain SPO22, stronger effect = lower value",0.985
same,normalized growth,"locus YIL125W, strain kgd1, stronger effect = lower value",0.995
same,normalized growth,"locus YIR030C, strain dcg1, stronger effect = lower value",0.984
same,normalized growth,"locus YJL092W, strain hpr5, stronger effect = lower value",0.996
same,normalized growth,"locus YJL095W, strain BCK1 (second series), stronger effect = lower value",1
same,normalized growth,"locus YJL095W, strain BCK1, stronger effect = lower value",1.01 and 1.05
same,normalized growth,"locus YJL115W, strain asf1, stronger effect = lower value",1
same,normalized growth,"locus YJL129C, strain trk1, stronger effect = lower value",1.06
same,normalized growth,"locus YJL134W, strain LCB3, stronger effect = lower value",1.01
same,normalized growth,"locus YJL154C, strain vps35, stronger effect = lower value",0.993
same,normalized growth,"locus YJL164C, strain tpk1, stronger effect = lower value",0.953
same,normalized growth,"locus YJL166W, strain qcr8, stronger effect = lower value",1.02
same,normalized growth,"locus YJL168C, strain set2, stronger effect = lower value",1
same,normalized growth,"locus YJL187C, strain SWE1 (second series), stronger effect = lower value",0.988
same,normalized growth,"locus YJL187C, strain SWE1, stronger effect = lower value",0.983
same,normalized growth,"locus YJR043C, strain POL32, stronger effect = lower value",1.02
